# FLuc modulator = counter-screen for miR-21 project: firefly luciferase inhibitors or activators. purified FLuc, Km substrates, luminescence inhibition. Potency, µM (highest dose often 57.5 µM), for the others: top-dose activity change, negative = inhibition, hits mostly inhibitors. 360,000 tested, 6.9% active;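 also: plate controls were vehicle for no effect and reference inhibitor for full effect; nearly all actives have a fitted effect of over 55% in size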
# Target sequence (P08659 whole entry, looked up): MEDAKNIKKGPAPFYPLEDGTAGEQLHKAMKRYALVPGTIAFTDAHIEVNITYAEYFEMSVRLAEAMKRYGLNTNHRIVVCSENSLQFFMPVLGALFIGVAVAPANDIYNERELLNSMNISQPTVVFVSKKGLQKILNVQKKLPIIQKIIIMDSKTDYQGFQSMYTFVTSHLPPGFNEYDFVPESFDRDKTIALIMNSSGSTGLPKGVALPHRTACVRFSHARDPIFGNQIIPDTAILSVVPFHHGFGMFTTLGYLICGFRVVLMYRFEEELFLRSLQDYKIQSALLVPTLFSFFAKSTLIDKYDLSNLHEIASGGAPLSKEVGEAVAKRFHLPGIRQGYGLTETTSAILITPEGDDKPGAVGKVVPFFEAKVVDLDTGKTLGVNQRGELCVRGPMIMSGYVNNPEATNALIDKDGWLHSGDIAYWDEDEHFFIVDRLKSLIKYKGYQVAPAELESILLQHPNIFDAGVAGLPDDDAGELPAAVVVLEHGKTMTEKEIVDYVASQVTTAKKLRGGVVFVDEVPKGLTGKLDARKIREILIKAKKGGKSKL
#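 Purified P. pyralis luciferase (10nM final) with 10uM D-luciferin and 10uM ATP (Km levels) in 50mM Tris acetate pH 7.5, 10mM Mg acetate, 0.01% Tween-20, 0.05% BSA; qHTS 6-point titration, ~60 µM downward; luminescence read.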
# ELG1 genotoxic = genotoxicity induction in ELG1-luciferase HEK293T cells. 330,000 tested, 1.3% active. HEK293T ELG1-luciferase reporter, luminescence, 16 h. AID 504466. Potency, µM (series often up to 46 µM), without a hit: at the highest dose activity change, positive = activation, actives largely listed as activators; also: % of control where 0% means no effect; nearly all actives have a fitted effect of over 60% in size
#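 Screening used a luciferase reporter fused to human ELG1 in HEK293T cells. Luminescence was read on a CCD plate imager after 16 hr exposure and 30 min ONE-Glo incubation.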
# Luc counter = counter-screen: inhibitors of Kinase-Glo firefly luciferase; 200,000 tested, 0.28% active; Kinase-Glo luciferase, ATP luminescence, 8 min; Potency, µM (highest dose often 38.3 µM), for the others: top-dose activity change, negative = inhibition, most hits filed as inhibitors; also: % is scaled to controls: 0 for no effect and ±100 for the full control effect; nearly all actives have a fitted effect of over 60% in size
#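 Light output from Kinase-Glo luciferase with luciferin and 10 uM ATP in 50 mM imidazole pH 7.2, KCl, MgCl2, Tween 20, BSA; compound pin-delivered, 8-min ambient incubation, then luminescence read.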
# Rab9 promoter act = activators of Rab9 promoter; Huh7 Rab9 promoter-luciferase reporter, luminescence, 24 h; Potency, µM (top dose mostly 9.22 µM), for the others: at the highest dose activation, negative = inhibition, hits mostly activators; AID 485297; 320,000 tested, 2.8% active; also: % of control where 0% means no effect; nearly all actives have a fitted effect of over 60% in size
#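 Cell-based reporter: Huh7 stable for Rab9 promoter-driven luciferase, plated in reduced-serum medium with 10% FBS at 1500 cells/well, compound-treated 24 h at 37 °C, luminescence read after 10 min reagent.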
# SMN2 splice enh = SMN2 splice variant enhancement; HEK293 SMN2-luciferase splicing reporter, luminescence, 30-36 h; AID 1458; 210,000 tested, 2.8% active; Potency, µM (highest dose often 46.1 µM), for inactives: at the highest dose activity change, positive = activation, actives largely listed as activators; also: % of control where 0% means no effect; nearly all actives have a fitted effect of over 55% in size
#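 HEK293 cells carry an SMN2 […]–luciferase reporter in which exon 7 inclusion puts luciferase in frame. Cells were plated 10-12 h before compound addition, then incubated 30-36 h at 37C. ONE-Glo luminescence was read; sodium butyrate at 4.5 mM final served as control.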
# NPC1 promoter act = NPC1 promoter activation | Huh7 NPC1 promoter luciferase reporter, 24 h | Potency, µM (top dose mostly 9.22 µM), for the others: at the top dose activation, usual class: activators | 320,000 tested, 2.4% active; also: % of control where 0% means no effect; nearly all actives have a fitted effect of over 60% in size
#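 Cells: Huh7 expressing luciferase under the NPC1 promoter, 1500/well. Seeded 2 h, compound added, incubated 24 h at 37 °C. Luciferase reagent, 10 min ambient, then luminescence.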
# The depositor's hits bear a star; ? = inconclusive; nt = no result shown; [ ] = dose if it differs, or a comment. An excerpt weighted towards active compounds, which were near 7.5% of everything screened. Calls follow the shape of the dose curve; as a rule, active = well fitted curve in the direction sought with a large enough effect; inconclusive = small, poorly fitted or top-dose-only effect, or another doubt; inactive = no such curve, though single readings can be large; an effect the other way counts as inactive or inconclusive. Potency is read from the fitted curve at half-maximal effect.
SMILES,FLuc modulator,ELG1 genotoxic,Luc counter,Rab9 promoter act,SMN2 splice enh,NPC1 promoter act
COc1ccc(-c2cc3ccc(OCC(N)=O)cc3oc2=O)cc1OC,?,13.1%,nt,23.0%,nt,27.5%
COc1ccc(N2C(=O)c3ccccc3NC2c2cccnc2)cc1 (configuration not stated),1.5%,9.2%,2.4%,-7.0%,14.9%,9.4%
Cc1cccc(C)c1Nc1nnc(SC(C)C(=O)Nc2c(C)n(C)n(-c3ccccc3)c2=O)s1 (configuration not stated),1.9%,-0.4%,0.7%,-4.8%,2.9%,1.3%
CCC(=O)c1ccc(-c2ccccc2)cc1,15.1µM*,?,-4.1%,1.7%,?,2.9%
O=[N+]([O-])c1ccc(Cl)c(S(=O)(=O)Nc2cccc(-c3ccc(N4CCCC4)nn3)c2)c1,15.1µM*,13.0%,nt,22.7%,nt,17.2%
CCOC(=O)Cc1c(C)nc2c(-c3cccc(Br)c3)cnn2c1C,-3.5%,3.4%,-3.7%,5.5%,-9.9%,-2.8%
CC(C)c1ccc(C2Sc3ccccc3NC3=C2C(=O)c2ccccc23)cc1 (configuration not stated),6.01µM*,nt,nt,nt,-27.2%,nt
CCN1CCN(C(=O)c2cc3c(s2)-c2c(C)cccc2OC3)CC1,10.7µM*,?,nt,3.98µM*,nt,?
COc1ccc(-c2nc3c(c4c2C[C@H](c2ccccc2)OC4)CN(C(=O)NCc2ccco2)CC3)c(C)c1,nt,nt,-2.6%[7.66 µM],nt,1.7%[9.22 µM],nt
CC(=O)c1cc2c(cc1NC(=O)c1ccco1)OCCO2,0.5%,0.3%,5.1%,-4.7%,15.5%,-6.4%
O=C(NCCN1C(=O)C2C3C=CC(C3)C2C1=O)Nc1ccc(Br)cc1 (configuration not stated),10.7µM*,8.2µM*,3.4%,2.24µM*,11.2µM*,3.16µM*
CC(C)(C)C(=O)NC(=S)Nc1sc2c(c1C(N)=O)CCC2,4.78µM*,28.4%,0.3%,?,10µM*,?
Cc1ccc2nc(-c3ccc(NC(=O)COCC(=O)O)cc3)sc2c1,1.2µM*,?,nt,?,nt,?
COC(=O)C(Cc1c[nH]c2ccccc12)NC(=O)CNC(C)=O (configuration not stated),16.4%,-8.0%,2.1%,-1.4%,-16.6%,-6.0%
COc1cccc(OC)c1C(=O)Nc1cccc(-c2cn3ccsc3n2)c1,23.9µM*,nt,nt,nt,nt,nt
Cc1ccc(Nc2nc(-c3cccs3)cs2)nc1,0.239µM*,0.517µM*,-9.2%,0.447µM*,1.41µM*,0.447µM*
CCOC(=O)N/N=C/c1cn(CCCOc2ccccc2)c2ccccc12,-0.4%,-2.5%,0.4%,?,-48.6%,?
CCN(CC)S(=O)(=O)c1nnc(NC(=O)c2ccc(Br)cc2)s1,-7.1%,nt,nt,nt,nt,nt
O=C(Nc1ccc2c(c1)C(=O)NC2=O)c1ccc(Cl)s1,-1.4%,4.1%,nt,2.3%,nt,-3.7%
O=C(O)CCC(=O)NNC(=O)c1ccc(-c2ccccc2)cc1,19µM*,2.4%,-3.0%,1.1%,25.8%,-1.4%
O=C(COC(=O)CCOc1ccccc1)Nc1ccc(Cl)cn1,-1.7%,-0.4%,2.7%,1.7%,32.0%,-1.5%
c1ccc(Cc2nnc3sc(-c4ccc5c(c4)OCCO5)nn23)cc1,13.5µM*,?,0.8%,?,4.2%,8.9%
ONC(=Nc1ccc(Cl)cc1)c1ccccc1,-1.1%,-1.3%,4.3%,-1.4%,4.4%,-2.8%
CC1(C)CC(=O)C(N=Nc2ccc(Cl)cc2)=C(O)C1,4.78µM*,?,0.0%,4.6%,14.1µM*,-5.6%
COC(=O)[C@H](Cc1ccccc1)NC(=O)NCc1ccccc1,-24.7%,-2.8%,nt,0.0%,nt,-0.1%
COc1cc(F)ccc1S(=O)(=O)N1CCN(c2ccccc2)CC1,-0.1%,-3.6%,nt,-3.4%,nt,0.7%
CCOC(=O)C(C)Sc1cc(CS(=O)(=O)c2ccccc2)nc(-c2ccccc2)n1 (configuration not stated),3.4%,-6.9%,-3.8%,0.8%,-12.5%,-0.8%
CN(C)CCCNc1ncnc2c1cnn2-c1ccccc1,?,?,-2.2%,29.9%,5.1%,17.4%
CCOC(=O)c1[nH]c(C)c(C(=O)NC(CC)Cc2ccccc2)c1C (configuration not stated),-14.0%,nt,nt,nt,nt,nt
